For 47 compounds, Potency and activity change, negative = inhibition results are on record in PubChem BioAssay AID894 (National Center for Advancing Translational Sciences (NCATS), 2007).

The whole screen tested about 150,000 compounds, of which about 6,500 (4.3%) were called active. Not shown: some 12% with an inconclusive outcome. The list comes from a sample in which actives are over-represented; it also holds similar structures and randomly drawn compounds. Values without a mark were called inactive. Calls follow the shape of the dose curve; as a rule, active = well fitted inhibition curve with a large enough effect (not every such curve was filed as active); inconclusive = small, poorly fitted or top-dose-only effect, or another doubt; inactive = no such curve, though single readings can be large or run the other way.
% is scaled to controls: 0 for no effect and ±100 for the full control effect; potency is read from the fitted curve at half-maximal effect.

15-hydroxyprostaglandin dehydrogenase [NAD(+)] (Homo sapiens), sequence (P15428 whole entry, looked up): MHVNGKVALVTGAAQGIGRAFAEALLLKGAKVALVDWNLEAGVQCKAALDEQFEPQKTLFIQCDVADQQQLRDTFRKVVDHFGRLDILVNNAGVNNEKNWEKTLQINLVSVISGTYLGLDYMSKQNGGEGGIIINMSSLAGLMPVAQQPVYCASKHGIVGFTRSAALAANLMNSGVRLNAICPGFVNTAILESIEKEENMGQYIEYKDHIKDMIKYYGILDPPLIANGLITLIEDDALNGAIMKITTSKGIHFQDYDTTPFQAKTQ

This assay addresses 15-hydroxyprostaglandin dehydrogenase [NAD(+)] (Homo sapiens) (UniProt P15428). In words: qHTS Assay for Inhibitors of HPGD (15-Hydroxyprostaglandin Dehydrogenase). As to conditions: purified HPGD, NADH fluorescence kinetic, PGE2 substrate; activity change, negative = inhibition: active compounds read low. From the text: Human 15-Hydroxyprostaglandin dehydrogenase (HPGD) catalyzes the inactivation of prostaglandin E2, and plays a major role in cancer biology by antagonizing the oncogenic potential of cyclooxygenase type 2 (COX2). Assays are available, based on absorbance/fluorescence increase of NADH with the substrate 15-OH prostaglandin E2. References 1. Myung SJ, Rerko RM, Yan M, Platzer P, Guda K, Dotson A, Lawrence E, Dannenberg AJ, Lovgren AK, Luo G, Pretlow TP, Newman RA, Willis J, Dawson D, Markowitz SD. 15-Hydroxyprostaglandin dehydrogenase is an in vivo suppressor of colon tumorigenesis. […] 2. Yan M, Rerko RM, Platzer P, Dawson D, Willis J, Tong M, Lawrence E, Lutterbaugh J, Lu S, Willson JK, Luo G, Hensold J, Tai HH, Wilson K, Markowitz SD. 15-Hydroxyprostaglandin dehydrogenase, a COX-2 oncogene antagonist, is a TGF-beta-induced suppressor of human gastrointestinal cancers. Proc Natl Acad Sci U S A. 2004 Dec 14;101(50):17468-73. 3. Yang L, Amann JM, Kikuchi T, Porta R, Guix M, Gonzalez A, Park KH, Billheimer D, Arteaga CL, Tai HH, Dubois R, Carbone DP, Johnson DH. Inhibition of Epidermal Growth Factor Receptor Signaling Elevates 15-Hydroxyprostaglandin Dehydrogenase in Non-Small-Cell Lung Cancer. Cancer Res. 2007 Jun 15;67(12):5587-5593. Inhibition of HPGD activity was screened by utilizing prostaglandin as an electron donor and NAD+ as an electron acceptor/cofactor. An increase in the fluorescence intensity due to conversion of NAD+ to NADH was used to measure the enzyme activity. NIH Chemical Genomics Center [NCGC] Structural Genomics Consortium [SGC]
Buffer: 50 mM Tris-HCl, 0.01% Tween 20, pH 8. Enzyme Buffer: 50 mM Tris-HCl, 0.5 mM NAD+ and 0.01% Tween 20, pH 8. Reagents/Controls: Buffer in columns 3 and 4 as negative control (no enzyme). Substrate/cofactor solution: 1 mM NAD+ and 30 uM prostaglandin (Sigma, prostaglandin E2, # P5640) final concentrations dispensed throughout the plate. Enzyme: 20 nM HPGD final concentration in columns 1, 2, 5-48. Column 1 and 2 is neutral (100% activity). A titration of control inhibitor GW5074 (G6416 Sigma-Aldrich, St. Louis, MO) top concentration 10 mM in DMSO, then 1:2 dilution for a total of 16 concentrations in duplicate) was pin-transferred into column 2. Assay Steps: Three uL of enzyme were dispensed to 1536-well Greiner black solid bottom plates. Compounds and control inhibitor (23 nL) were transferred via Kalypsys PinTool. The plates were incubated for 15 min at room temperature, and then 1 uL of substrate/cofactor solution was added to start the reaction. The plates were immediately transferred to and read 5 times every 30 seconds on ViewLux High-throughput CCD imager (Perkin-Elmer) using 360 nm excitation and 450 nm emission fluorescence protocol. The fluorescence intensity difference between the last and the first time points was used to compute reaction progress.
(In general: Quantitative high-throughput screening tests each substance at several concentrations.)
As for `CCOC(=O)CSc1nc2c(sc(=S)n2CCc2ccccc2)c(=O)n1Cc1ccco1`, the Potency is 20 µM (active).

Take `C/C(=N/NC(=O)CSc1ccccn1)c1ccc([N+](=O)[O-])cc1`: the activity change, negative = inhibition is -12.7%. Same read-out and setting: the result for `N=c1c2c3c(sc2ncn1N)CCCCC3` reads -10.1%; that for `C=CCOc1c(Br)cc(/C=N\n2nnnc2N)cc1OC`, -12.6%. The same measure, in the same setting: to `CCCNC(=O)NC(=O)COC(=O)CC(NC(N)=O)c1ccc(Cl)cc1` (configuration not stated) belongs -4.57%. The same measure, in the same setting: the result for `CCCCC(O)(CCCC)C(=O)NN(C(=O)CCl)c1ccccc1` reads -6.18%. Turning to `COc1ccc2c(c1)CCc1c(C(=O)N3CCc4ccccc4C3)noc1-2`, the Potency is 17.8 µM (active). Still for that read-out and setting: the result for `COC(=O)c1cccc(NC(=O)CSc2nc(C)cc(=O)[nH]2)c1` reads 20 µM (active). Consider `COc1cc(/C=C/C(=O)N2c3ccccc3Sc3ccc(C(F)(F)F)cc32)cc(OC)c1OC`, for which the activity change, negative = inhibition is -14.1%. Same read-out and setting: the result for `O=C(Oc1ccc([N+](=O)[O-])cc1)c1ccc(Cl)c(S(=O)(=O)N2CCCCC2)c1` reads -21.8%; that for `Nc1nnc(SCCN2C(=O)c3ccccc3S2(=O)=O)s1`, -12.2%. On the same count and under the same terms, the result for `CCC(CC)NC(=O)/C=C/c1cccc([N+](=O)[O-])c1` reads -13.1%. On the same count and under the same terms, to `Cc1ccc(-n2c(C)cc(C(=O)CSc3nnc4ccccn34)c2C)cc1` belongs -16.1%; to `COc1ccc(CNC(=O)C2CCC(CNc3c(N4CCOCC4)c(=O)c3=O)CC2)cc1` (configuration not stated), -17.3%. For `O=C(c1ccc(S(=O)(=O)c2ccccc2)cc1)N1CCCCCC1`, the Potency is 17.8 µM (active). The same measure, in the same setting: the result for `O=C(CCC(=O)c1cccs1)NCc1ccccc1` reads 31.6 µM (active). As for `CCC(C)C(=O)Nc1cc([N+](=O)[O-])ccc1Cl` (configuration not stated), the activity change, negative = inhibition was -1.06%.

With `CCOc1ccc(Oc2nc(C)cc(OC)n2)nn1`, the activity change, negative = inhibition was -6.46%. With `O=C(OCC(=O)c1cccs1)C1=COCCO1`, the activity change, negative = inhibition was -17.4%. For the compound `Cc1nc(SCC(=O)c2ccccc2)c([N+](=O)[O-])[nH]1`, the activity change, negative = inhibition was -5.29%. In the case of `CC(C)(C)NC(=O)C(=O)NCc1ccncc1`, the activity change, negative = inhibition is -2.72%. On the same count and under the same terms, to `Cn1cc(/C=C/c2nc3ccccc3c(=O)n2-c2cccc([N+](=O)[O-])c2)c2ccccc21` belongs -11.6%; to `COc1cccc(C(=O)NNC(=O)c2ccccc2Br)c1`, -0.052%. Turning to `O=C(O)C1CCN(c2ncnc3ccc(-c4ccccc4C(F)(F)F)cc23)CC1`, the Potency is 1.26 µM (active). The same measure, in the same setting: to `COc1cc(/C=N/n2c(C)n[nH]c2=S)ccc1OCc1ccccc1` belongs 5.62 µM (active). Consider `COc1ccc(C2NC(=S)NC3=C2CCc2ccccc23)cc1OC` (configuration not stated), for which the activity change, negative = inhibition is -17.9%. In the case of `COc1cc(NS(=O)(=O)c2ccc(N=Cc3c(C)[nH]n(-c4ccccc4)c3=O)cc2)nc(OC)n1`, the activity change, negative = inhibition was -14.8%. On to `COc1cc(OC)c(-n2cc(-c3ccc(Cl)cc3)[nH]c2=O)cc1Cl`, for which the Potency was 7.08 µM (active).

`Cc1ccc(C2C3=C(Nc4[nH]n(-c5ccccc5)c(=O)c42)c2ccccc2C3=O)cc1` (configuration not stated): the activity change, negative = inhibition is -23.6%. For `COc1ccccc1N1CCN(C(=O)c2cc(-c3ccc(Cl)c(Cl)c3)on2)CC1`, the activity change, negative = inhibition is -13.7%.

Consider `CCOC(=O)c1cc2n(c1N)-c1ccccc1C2=O`, for which the Potency is 31.6 µM (active). Take `Cc1cc(C)nc(SC2CCCCC2NS(=O)(=O)c2ccc(Cl)cc2)n1` (configuration not stated): the activity change, negative = inhibition is -1.86%. Still for that read-out and setting: the result for `COc1ccc(N2C(=O)C(O)C2c2ccc(C)cc2)cc1` (configuration not stated) reads -14.1%. On to `COc1ccc(NC(=O)c2nc(-n3nc(C)cc3C)ccc2Cl)cc1Cl`, for which the activity change, negative = inhibition was -17.4%. On the same count and under the same terms, to `NS(=O)(=O)c1ccc(CCNC(=O)Nc2ccc(Cl)cc2)cc1` belongs -8.27%; to `O=C(NC(=S)Nc1cc(C(F)(F)F)ccc1N1CCOCC1)c1ccc(-c2cccc(Cl)c2)o1`, -5.6%. Same read-out and setting: to `O=C(NCC1CCCO1)/C(=C/c1ccc(Cl)cc1)NC(=O)c1ccccc1` (configuration not stated) belongs -23%; to `CCn1nc(C)c(/C=N/NC(=O)Cc2ccc(Cl)cc2)c1C`, -9.17%. Still for that read-out and setting: to `FC(F)(F)c1cc(-c2ccco2)nc(N2CCOCC2)n1` belongs -8.04%; to `CC/C=C\C/C=C\C/C=C\C/C=C\C/C=C\C/C=C\CCC(=O)NCCc1ccc(O)c(O)c1`, -14.7%.

With `N#C/C(=C(\O)CCl)c1nnc2n1CCCCC2`, the activity change, negative = inhibition is 1.76%.

On to `O=[N+]([O-])c1cccc(C2=NCCS2)c1`, for which the activity change, negative = inhibition is -12.8%.

Regarding `Cc1cccc(N2C(=O)SC(SC(=Nc3ccccc3)Nc3ccccc3)C2=O)c1` (configuration not stated), the Potency was 14.1 µM (active). Turning to `CCOC(=O)c1sc(NC(=O)CSc2ncccn2)c(C#N)c1C`, the activity change, negative = inhibition is -17.5%. On the same count and under the same terms, the result for `COc1ccc(COC(=O)N/N=C(\C)CC(=O)Nc2ccc(Cl)cc2)cc1` reads -4.69%; that for `CCOC(=O)NCc1ccc2c(c1)OCO2`, -9.86%. The same measure, in the same setting: to `O=S(=O)(NCc1ccccn1)c1ccc(F)cc1` belongs -6.74%.
